According to PubChem BioAssay AID686970 (National Center for Advancing Translational Sciences (NCATS), 2013):
Among all 360,000 compounds or so, about 6,000 (1.7%) were called active. Not shown: some 8% with an inconclusive outcome. The list comes from a sample in which actives are over-represented; it also holds similar structures and randomly drawn compounds. A number with no mark means an inactive call. The call rests on the fitted dose curve; in most records, active means well fitted cell-killing curve with a large enough effect; inconclusive means small, poorly fitted or top-dose-only effect, or effect the other way; inactive means flat fitted curve, though single readings scatter.

experiment: qHTS for induction of synthetic lethality in tumor cells producing 2HG: qHTS for the HT-1080-NT fibrosarcoma cell line; conditions: HT-1080-NT fibrosarcoma viability, CellTiter-Glo ATP luminescence, 48 h; series mostly up to 46.1 µM; activity, negative = less viability: at the top concentration;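 further: NT is the 2HG producing partner of a matched IDH1 knockdown line; nearly all actives have a fitted effect of over 55% in size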;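 on activity, negative = less viability: 0% = DMSO-treated cells and -100% = media-only wells without cells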
Procedure, shortened: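 Fibrosarcoma NT cells, 750 per well in 5% FBS RPMI, were exposed to compound for 48 hours. Viability: CellTiter-Glo luminescence.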
Potency means the concentration at half of the fitted maximal effect.

Compound	activity, negative = less viability	Potency
O=c1c2c3c(sc2n(CCN2CCCC2)c(=O)n1Cc1ccccc1)CCCCC3	-1.98%	–
CCc1nc2ccc(C(=O)N(C)CCN(C)C)cn2c1N(CC)CCOC	15.1%	–
COc1ccc(CNC(=O)C2CC(c3ccc(C(F)(F)F)cc3)=NO2)cc1 (stereo not drawn)	-10.4%	–
Cc1sc2nc(-c3ccccc3F)oc(=O)c2c1C	1.74%	–
CCc1ccccc1OCC(=O)Nc1nnc(C2CC2)s1	6.09%	–
CC1(C(=O)NS(=O)(=O)c2ccc(Cl)cc2)CCN1C(=O)CC1CCCC1 (stereo not drawn)	13.1%	–
CCCC(=O)Nc1nc2ccc(NC(=O)c3c(F)c(F)c(OC)c(F)c3F)cc2s1	–	1.03 µM (active)
CCOc1ccccc1N1CCN(C(=O)COc2ccc3c(C)cc(=O)oc3c2)CC1	-0.354%	–
COC(=O)C1(C(=O)OC)C/C=C\CN(S(=O)(=O)c2ccccc2[N+](=O)[O-])CCC1	11.2%	–
COC(=O)C[C@H]1C[C@@H]2c3cc(N(C)C)ccc3O[C@@H]2[C@H](CO)O1	-0.17%	–
CCn1c(COc2c(C)cccc2C)nnc1SCc1nc2ccccc2c(=O)[nH]1	0.882%	–
COc1ccc(NC(=O)COC(=O)C2COc3ccccc3O2)cc1 (stereo not drawn)	6.35%	–
CCC1NC(=O)c2cccnc2-n2c1nc1ccc(C)cc1c2=O (stereo not drawn)	16.5%	–
CN1CCN(C(=O)c2ccc(-c3cc4nc(NCc5cccnc5)n(C)c(=O)c4s3)cc2)CC1	-6.36%	–
CCOC(=O)N1C(=O)C[C@](Sc2ccc(C)cc2)(C(=O)OC)[C@H]1c1ccccc1	0.0371%	–
CCOC1=C2CN(S(=O)(=O)c3ccc(C)cc3)[C@H](c3cccs3)C[C@H]2[C@H]2C(=O)N(c3ccccc3)C(=O)[C@H]2C1	14.8%	–
CCC(c1nnnn1-c1ccc2c(c1)OCCO2)N1CCN(c2ccc(C(F)(F)F)cn2)CC1 (stereo not drawn)	-27.4%	–
CC1=C(C(=O)N(C)C)CC(CC(=O)NCCN2CCOCC2)C(=O)N1Cc1ccccc1 (stereo not drawn)	13%	–
CCc1ccc(C2C(C#N)=C(N)Oc3n[nH]c(CC(=O)OC)c32)cc1 (stereo not drawn)	10.5%	–
CCc1oc(-c2ccc(OC)cc2)c(C(=O)OCCCCCO)c1C(C)OCCO (stereo not drawn)	-8.86%	–
COC(=O)C1=CN(Cc2ccc(OC)c(OC)c2)C=C(C(=O)OC)C1c1cccs1	-6.81%	–
COc1ccc(CNC(=O)C2CCCC2)cc1	14.5%	–
CC(C)N1C(=O)c2ccccc2NC(=O)C1C(=O)NCc1cccs1 (stereo not drawn)	5.09%	–
COc1ccc(S(=O)(=O)N2CCC(C(=O)NCc3ccco3)CC2)cc1C	1.61%	–
CCCOc1ccc(C2NC(=O)NC(c3ccccc3)=C2C(C)=O)cc1OCC (stereo not drawn)	6.35% [at 9.24 µM]	–

Compound	activity, negative = less viability	Potency
COc1ccc(CC(N)c2csc(NC(=O)Cc3ccccc3)n2)cc1 (stereo not drawn)	–	23.1 µM (active)
CN(C)CCOCCOc1ccc(Cl)c2ccccc12	–	18.4 µM (active)
O=C(Nc1nnc(SCc2c(Cl)cccc2Cl)s1)c1cccc([N+](=O)[O-])c1	0.797%	–
O=C1CC(c2ccccc2)=NN1c1ccc([N+](=O)[O-])cc1	–	14.6 µM (active)
Cc1cc(Br)ccc1NC(=O)CCCOc1cc(=O)n(C)c2ccccc12	-24.6%	–
CCC(C(=O)OCC(=O)Nc1ccc(C(=O)Nc2ccc(OC)cc2)cc1)c1ccccc1 (stereo not drawn)	–	18.4 µM (active)
CC(OC(=O)c1ccc(NC(=O)CC#N)cc1)C(=O)Nc1ccc(S(=O)(=O)N2CCCC2)cc1 (stereo not drawn)	-0.404%	–
CCCCCCN1CCN(C2CN(Cc3cn(Cc4ccc(F)cc4)nn3)S(=O)(=O)C2)CC1 (stereo not drawn)	0.0762%	–
O=c1cc(-c2ccccc2)[nH]c2cc(F)ccc12	–	2.59 µM (active)
COc1ccc(Nc2cc(=O)oc3ccccc23)cc1	–	7.31 µM (active)
CN(C)C(=O)COC(=O)c1cccc(S(=O)(=O)N2CC3(C)CC2CC(C)(C)C3)c1 (stereo not drawn)	0.341%	–
O=C(Nc1cccc(-c2cscn2)c1)C1CCN(Cc2ccsc2)CC1	-10.8%	–
COCc1cccc(-c2csc(C(O)c3ccc(F)cc3)n2)c1 (stereo not drawn)	-11.2%	–
O=C(C(=O)N1CCC(c2ccccc2)CC1)c1ccccc1	15.2%	–
C[C@H](CO)N1C[C@H](C)[C@@H](CN(C)C(=O)C2CCCCC2)OCc2cnnn2CCCC1=O	2.08%	–
COc1ccc2c(c1OC)C(=O)OC2Nc1nc(-c2ccccc2)cs1 (stereo not drawn)	–	18.4 µM (active)
O=c1[nH][nH]c2c1[C@H](c1ccc(Cl)cc1)O[C@H](CCc1ccccc1)C2	-25.7%	–
CCc1ccccc1NC(=O)CN1CCN(C(=O)c2cc(C3CC3)nn2-c2ccccc2)CC1	4.23%	–
COc1ccc(Sc2ccc(NC(=O)c3cccc(Cl)c3)cc2C#N)cc1	-13.9%	–
Cc1ccc(C(=O)N/C(=C/c2ccc(-c3cccc([N+](=O)[O-])c3)o2)C(=O)NCCCN(C)C)cc1	–	14.6 µM (active)
CCOc1cccc(=O)c2c(C)n(CC3CCCO3)c(C)c12 (stereo not drawn)	-0.086%	–
Cc1cccc(-c2ncc(CN3CCC(CO)(CCCc4ccccc4)CC3)cn2)c1	-3.51%	–
CN1CCN(c2ccc3c(c2)OC[C@H](Cc2ccccc2)NS3(=O)=O)CC1	9.78%	–
COC(=O)c1sc(NC(=S)NC(=O)c2ccc(C)cc2)nc1C	17.2%	–
O=[N+]([O-])c1ccc(NS(=O)(=O)c2ccccc2)c(Cl)c1	–	6.51 µM (active)

Compound	activity, negative = less viability	Potency
Cc1onc(-c2ccccc2)c1-c1nnc(COC(=O)c2ccc(N(C)C)cc2)o1	-9.65%	–
Cc1ccc(NC(=S)NCCc2ccc(Cl)cc2)c(C)c1	-19%	–
COCCOC(=O)c1[nH]c2c(c1C)C(=O)CC(c1ccc(OC)cc1)C2 (stereo not drawn)	-0.0734%	–
O=C(Nc1ccc(Cl)cc1)N1CCc2[nH]c3ccccc3c2C1	-22.4%	–
Cc1c2cnn(CC(=O)NCCCN3CC(C)CC(C)C3)c(=O)c2c(C)n1Cc1ccc(Cl)cc1 (stereo not drawn)	–	23.1 µM (active)
CC(C)(C(=O)NO)c1ccccc1	-14.5%	–
O=C(NCc1ccc(F)cc1)c1cc(C2CCCCN2C(=O)C2CCCCC2)on1 (stereo not drawn)	1.47%	–
CC(=O)NC(c1ccccc1)c1nc(-c2ccccc2C)cs1 (stereo not drawn)	13.7%	–
CCC(CC)C(C(=O)NC1CCCC1)N1CCN(c2cc(C)nc3ccccc23)CC1 (stereo not drawn)	-28.7%	–
O=C(Cn1c(NCCO)nc2ccccc21)c1ccc(Cl)cc1Cl	–	20.6 µM (active)
Cc1ccccc1CN1C(=O)CSCC1(C)C(=O)Nc1c(C)cccc1C (stereo not drawn)	9.72%	–
Oc1ccccc1N1CCN(C(=S)NCc2ccccc2)CC1	-2.58%	–
COc1ccc(-c2cc(C)nc3nc(N)nn23)cc1	-2.16%	–
Cc1cc(C(=O)CCl)c(C)n1CC1COc2ccccc2O1 (stereo not drawn)	–	14.6 µM (active)
O=C(NCCOc1ccccc1)N1[C@H]2CC[C@@H]1C=C(c1ccc(F)cc1OCc1ccccc1)C2	-28.7%	–
CCN(CC)C(=O)C1=C(C)N(Cc2ccccc2)C(=O)C(CC(=O)NC(c2ccccc2)c2ccccc2)C1 (stereo not drawn)	0.296%	–
COC(=O)C1C(=O)c2c([nH]c(C(=O)OCCSC)c2C)CC1C (stereo not drawn)	4.76%	–
COc1cccc(CN2CCC(C(=O)NC(c3ccc4c(c3)OCO4)c3ccccn3)CC2)c1 (stereo not drawn)	2.22%	–
O=C(COC(=O)c1ccc([N+](=O)[O-])cc1Cl)NC(=O)c1ccccc1	7.05%	–
COc1cc(/C=N/Nc2nc3ccccc3s2)ccc1O	–	20.6 µM (active)
CC1(C)CC(=O)C=C(c2ccc(COC(=O)c3cc(F)cc(F)c3)cc2)C1=O	-18.3%	–
COc1ccc2sc(-c3ccc(S(C)(=O)=O)cc3)c(-c3ccc(C(N)=O)cc3)c2c1	-27.8%	–
CC(C)CCOc1ccc(C(=O)Nc2cc(S(=O)(=O)N3CCOCC3)ccc2N2CCOCC2)cc1	0.747%	–
COc1cccc(CN(C)CC(O)COC(c2ccccc2)c2ccccc2C)c1 (stereo not drawn)	–	23.1 µM (active)
C[C@@H](NC(=O)OC(C)(C)C)c1nnc(S(=O)(=O)Cc2ccccc2)o1	–	16.4 µM (active)

Compound	activity, negative = less viability	Potency
COc1ccc(C(O)c2nc(-c3ccc(OC)nc3)cs2)cc1 (stereo not drawn)	1.33%	–
O=C(C[C@H]1CC[C@@H](NC(=O)c2ccncc2)[C@@H](CO)O1)NCC1CC1	25.8%	–
COc1ccc(Oc2c(Cl)cnn(-c3ccccc3)c2=O)cc1	–	18.4 µM (active)
N=c1n(Cc2ccc(Cl)cc2)c2ccccc2n1CC(O)c1ccco1 (stereo not drawn)	–	23.1 µM (active)
CCC(C(=O)OCC(=O)Nc1c(Cl)cc(Cl)cc1Cl)c1ccccc1 (stereo not drawn)	-5.96%	–
COc1ccc(C(C(=O)NCc2ccccc2)n2c(=O)c(-c3ccccc3)nc3ccccc32)cc1 (stereo not drawn)	-16.2%	–
COc1ccc(C(=O)N[C@H](C(=O)NCc2ccccc2)C(C)C)cc1	8.29%	–
O=C(N/N=C/c1ccccc1O)C1CCCC1	-15.5%	–
O=C(CSCc1ccccc1)Nc1ccccc1	19.4%	–
Cc1cc(NC(=O)CCN2CCN(Cc3ccccc3)CC2)ccc1Br	–	20.6 µM (active)
Cc1ccc([C@@H]2CC(=O)[C@@H]3CN(S(=O)(=O)c4ccc(C)cc4)[C@H](c4ccccc4F)C[C@@H]3N2S(=O)(=O)c2ccc(Cl)cc2)cc1	19.9%	–
CCOC(=O)c1[nH]ncc1CN1CCCC(C(=O)c2ccc(OC)cc2C)C1 (stereo not drawn)	2.6%	–
CCc1nc2ccc(C(=O)Nc3ccc(OC)c(OC)c3)cn2c1N(C)C(=O)c1cccc(OC)c1	21.7%	–
COc1ccccc1-n1c(SCC(=O)Nc2cccc(C(=O)O)c2)nnc1-c1ccccc1O	12.6%	–
N#CCCN(C(=O)Nc1ccc(Cl)c(Cl)c1)C1CCCCC1	-8.99%	–
COc1ccc(S(=O)(=O)NCCCc2ccccc2)cc1	–	inactive
CCS(=O)(=O)Nc1cccc(-c2cc(-c3ccccc3)c3cc(C)ccc3n2)c1	–	23.1 µM (active)
COc1ccccc1N1CC(C(=O)Nc2ccc(S(=O)(=O)N3CCOCC3)cc2)CC1=O (stereo not drawn)	11.5%	–
COCCn1c(SCC(=O)Nc2ccc(F)cc2F)nc2c(c1=O)SCC2	-4.25%	–
COC(=O)c1cc(NC(=O)Cc2ccccc2[N+](=O)[O-])ccc1Cl	6.16%	–
COc1cc(C(=O)N2CCOC23CCN(Cc2ccccc2)CC3)cc(OC)c1OC	0.0161%	–
CC(C)c1ccccc1OCC(O)CN(CC(O)COc1cccc2ccccc12)C(C)C (stereo not drawn)	–	18.4 µM (active)
Cc1ccc(NC(=O)Cn2sc3ccccc3c2=O)cc1	-4%	–
